Bioassay records (PubChem)
Sampled rows, rich in hits. Any-hit rate of the full collection: about 21%.
Pf growth 96h = Primary qHTS for delayed death inhibitors of the malarial parasite plastid, 96 hour incubation; P. falciparum luciferase reporter growth, 96 h; Potency, µM (doses to about 28.7 µM), for the others: at the top dose activity change, negative = inhibition, most hits filed as inhibitors; 320,000 tested, 6.9% active; AID 504834, 2011; further: potency means the concentration at half of the fitted maximal effect; on the % scale 0 is the no-effect control and ±100 the full control effect
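Two-generation exposure (96 h) targets delayed-death phenotype. Reporter parasites carrying integrated firefly luciferase, in red cells at 2% hematocrit and 0.05% parasitemia final, kept at 37 C, 5% CO2; luminescence loss indicates inhibition.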
Cycloheximide cs = Cycloheximide Counterscreen for Small Molecule Inhibitors of Shiga Toxin; AID 2314, 2010; 300,000 tested, 12% active; cell reporter, cycloheximide protein synthesis inhibition counterscreen; max response, %; in the data active means max response mostly above about 13%, no sharp cut-off; inactive means mostly below about 14%; further: read at 38.3 µM for the half of the compounds with a filed dose; 0% is about no effect
Shiga inhibitor = A qHTS for Small Molecule Inhibitors of Shiga Toxin. Vero cells, Shiga toxin protein synthesis inhibition reporter. inhibition, % at 38.7 µM. 290,000 tested, 9.2% active; in the data active means inhibition mostly above about 28%, no sharp cut-off; inactive means mostly below about 43%; further: 0% is about no effect
Pf growth 48h = Primary qHTS for delayed death inhibitors of the malarial parasite plastid, 48 hour incubation; P. falciparum luciferase growth in erythrocytes, 48 h; 310,000 tested, 5.9% active; Potency, µM (titrated, usually from 28.7 µM), inactives show top-dose activity change, negative = inhibition, usual class: inhibitors; further: potency means the concentration at half of the fitted maximal effect; on the % scale 0 is the no-effect control and ±100 the full control effect
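In quantitative HTS format, infected erythrocytes bearing luciferase-reporter parasites were treated for a single generation at 37 C. Luminescence after adding detection reagent served as the growth measure.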
NS1 inh = qHTS Assay for Inhibitors of Influenza NS1 Protein Function | Potency, µM (highest dose often 46.1 µM), for inactives: top-dose activity, positive = more growth | 270,000 tested, 0.4% active; calls by dose curve; further: potency means the concentration at half of the fitted maximal effect; actives are rising curves; nearly all actives have a fitted effect of over 50% in size
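Growth recovery, yeast-based: influenza A NS1 expressed in S. cerevisiae causes slow growth, and suppressors are detected by OD600. The parent strain without NS1 is used as positive control.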
Giardia FBPA inh = qHTS Assay for Inhibitors of Fructose-1,6-bisphosphate Aldolase from Giardia Lamblia; A8B2U2; purified Giardia FBPA; Potency, µM (titrated, usually from 59.6 µM), without a hit: top-dose activity, negative = inhibition, hits mostly inhibitors; 290,000 tested, 0.71% active; further: potency means the concentration at half of the fitted maximal effect; on the % scale 0 is the no-effect control and ±100 the full control effect; nearly all actives have a fitted effect of over 55% in size
Target sequence (A8B2U2 whole entry, looked up): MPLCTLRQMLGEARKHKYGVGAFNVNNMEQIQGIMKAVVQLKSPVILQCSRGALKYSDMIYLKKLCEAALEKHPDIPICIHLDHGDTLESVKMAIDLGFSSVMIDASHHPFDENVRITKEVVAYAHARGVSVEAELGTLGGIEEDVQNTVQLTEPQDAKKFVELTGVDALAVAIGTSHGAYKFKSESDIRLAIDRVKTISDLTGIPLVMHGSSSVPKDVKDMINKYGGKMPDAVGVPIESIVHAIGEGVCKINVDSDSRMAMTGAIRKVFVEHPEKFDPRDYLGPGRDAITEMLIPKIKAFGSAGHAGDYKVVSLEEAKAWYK
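40 nM FBPA preincubated 10 min at RT with compound (up to 57.5 uM final), then substrate plus GAPDH/TPI/NAD/arsenate coupling and diaphorase/resazurin added. Fluorescence read after 20 min at RT, 525/598 nm.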
* marks the source's active call; other numbers are inactive results; i = inactive; ? = inconclusive; / = no result shown; [ ] = dose if it differs, or a comment. Unless noted, the call rests on the fitted dose curve; in most records, active means well fitted curve in the direction sought with a large enough effect; inconclusive means small, poorly fitted or top-dose-only effect, or another doubt; inactive means no such curve, though single readings can be large; an effect the other way counts as inactive or inconclusive.

SMILES | Pf growth 96h | Cycloheximide cs | Shiga inhibitor | Pf growth 48h | NS1 inh | Giardia FBPA inh
Clc1ccc(-c2cn3c(n2)CCC3)cc1 | 5.1% | 27.7* | 72.8 | 159.6% | -2.5% | 6.1%
CN1C(=O)N(C)C(=O)C2(Cc3c(nc4ccccn4c3=O)N3CCC(Cc4ccccc4)CC32)C1=O (stereo not drawn) | -15.0% | -6.9 | -7.6 | ? | -51.2% | 0.5%
CO[C@H]1C[C@@H]2C[C@H](O)C[C@@H](CC(=O)O[C@@H](/C=C\CC(C)C)C[C@@H]3CC[C@H](C)[C@@H](C1)O3)O2 | / | / | / | / | / | 0.5%[12.9 µM]
O=C(c1coc(=O)c(Br)c1)N1CCCc2ccccc21 | ? | 40.4* | 73.8* | 13.5% | 9.4% | ?
COC(=O)c1ccc(NC(=O)C(=O)N2CCN(C(=S)Nc3cccc(OC)c3)CC2)cc1 | -13.5% | 11.4 | 4.9 | 1.8% | 3.2% | -2.3%
NNC(=O)Cn1c(-c2ccccc2)cc(=O)n2ncnc12 | 3.0% | 1.1 | -23.6 | -11.9% | 9.5% | 4.7%
Cc1ccc2c(CC(=O)OCC(=O)N(CC(C)C)c3c(N)n(Cc4ccccc4)c(=O)[nH]c3=O)coc2c1 | -14.7% | / | / | ? | / | /
COc1cc(/C=N/NC(=O)CN2CCCCC2)ccc1OCc1ccc(Br)cc1 | -3.5% | 12.4* | -1.8 | 2.7% | 9.0% | 2.0%
COc1ccc(/C=N/NS(=O)(=O)c2ccccc2)cc1OC | ? | -2.2 | -4.9 | 1.4% | 5.2% | -12.7%
CNS(=O)(=O)c1cc(-c2nnc(Nc3ccc(CC(N)=O)cc3)c3ccccc23)ccc1C | 29.8% | -1.9 | -4.2 | 7.38µM* | -72.7% | 5.1%
CC(CN1CCN(C)CC1)OC(=O)c1ccccc1 (stereo not drawn) | 15.1% | -1.7 | -3.2 | -0.1% | -6.5% | -8.7%
CC(CN1CCCCC1)OC(=O)c1ccc(Cl)cc1Cl (stereo not drawn) | 5.1% | -1.4 | 14.2 | -13.7% | -23.3% | -11.5%
CC[N+]1(CC)CC2=Cc3c(ccc4ccccc34)C(C)C2C1 (stereo not drawn) | 1.47µM* | -2.4 | -9.8 | 2.33µM* | -4.4% | -15.0%
CCCn1cccc(C(=O)Nc2ccc(OC)cc2)c1=O | 24.9% | 22.2* | 53.4 | 8.1% | -8.4% | -7.6%
N#Cc1cc2cc3c(cc2nc1SCC(=O)N1CCOCC1)OCCO3 | 10.0% | 51.8* | 74.2* | 0.0% | 7.7% | /
CCCCCCSc1nsc(NC(C)=O)n1 | 5.0% | 30.1* | 58.7* | 121.9% | -15.5% | 7.4%
CCCOc1ccc(-c2nnc(-c3ccncc3)o2)cc1 | ? | 21.0* | 84.3* | 129.4% | -5.4% | -2.1%
O=C(c1ccccc1)c1nc2c(n1O)CCCCC2 | -12.8% | 32.0* | 44.0* | 122.2% | / | -14.4%
COc1cc(OC)cc(C(=O)N[C@H](C(=O)NCc2ccccc2)C(C)C)c1 | -25.4% | -1.0 | -3.4 | -20.5% | 3.5% | 9.4%
COc1ccccc1-c1cc(N(C)Cc2ccco2)ncn1 | / | / | / | / | / | -4.4%
N#CC1=C(N)Oc2n[nH]c(-c3ccc(F)cc3)c2C1c1cccnc1 (stereo not drawn) | 5.86µM* | -1.6 | -13.8 | / | 4.1% | -11.1%
CN1CCN(c2ccc(Cl)cc2NC(=O)c2ccc([N+](=O)[O-])cc2)CC1 | ? | -4.4 | -10.3 | ? | 8.2% | -0.2%
C=CCn1c(=O)c2ccccc2n2c(SCc3nc(N)nc(Nc4ccccc4C)n3)nnc12 | ? | 1.5 | -5.6 | 8.28µM* | ? | 2.5%
CCCCCn1c(SCCc2ccccc2)nc2c1c(=O)[nH]c(=O)n2C | -11.3% | -1.5 | 25.3 | 22.0% | -3.4% | 9.1%
CCOC(=O)c1ccc2c(c1)[nH]c(=S)n2CC | -5.4% | 29.5* | 87.5* | 58.6% | -1.2% | -14.7%
SMILES | Pf growth 96h | Cycloheximide cs | Shiga inhibitor | Pf growth 48h | NS1 inh | Giardia FBPA inh
CCOC(=O)c1c(C)n(-c2ccccc2)c2ccc(OCCN(C)C)cc12 | -13.0% | -6.5 | 17.3 | ? | 4.0% | 5.2%
O=C(CCCSc1nc2ccccc2[nH]1)NCc1ccc(Cl)cc1 | 11.7µM* | -3.5 | -5.2 | ? | -8.2% | 11.6%
C=CCOc1ccc(/C=C/C(=O)OCC(=O)N(C)CC(=O)Nc2ccc(F)cc2)cc1 | -1.1% | / | / | ? | / | /
N#CCn1nnc(-c2ccc3c(c2)OCO3)n1 | ? | 34.2* | 40.0 | 27.5% | -5.3% | 0.9%
CC1CCCCN1C(=S)NC(=O)c1cc(Br)ccc1Cl (stereo not drawn) | 13.1µM* | / | / | ? | / | /
COCCn1c(SCC(=O)Nc2ccc(NC(C)=O)cc2)nc2ccccc2c1=O | ? | -1.6 | -3.6 | -6.0% | 0.2% | 6.8%
Cc1ccc(S(=O)(=O)CCc2ccncc2)cc1 | 173.4% | 5.3 | -4.2 | -1.3% | -0.5% | ?
CCn1c(SCC(=O)Nc2ccc(C(C)=O)cc2)nc2ccccc21 | / | 41.8* | 107.1* | 63.1% | 11.4% | -5.5%
CN(Cc1ccon1)Cc1cn(C)nc1-c1cccc(Cl)c1 | -8.3% | 33.4* | 70.6 | 179.3% | -2.5% | ?
COc1ccc(/C=C(\NC(=O)c2ccccc2)C(=O)NC2CCS(=O)(=O)C2)cc1 (stereo not drawn) | 13.1% | -0.3 | -4.5 | ? | 7.5% | 2.0%
C/C(=N\NC(=O)CSCc1ccccc1Cl)c1cc(O)ccc1O | -24.9% | 22.6* | 40.0* | ? | -1.2% | -0.4%
CCN(Cc1ccccc1)C(=O)CN1C(=O)NC(CC)(c2ccc(F)cc2)C1=O (stereo not drawn) | -7.2% | -3.2 | -5.9 | 0.0% | 6.9% | -0.7%
Cc1ccc(C)n1CCN1CCN(S(=O)(=O)c2ccc(F)cc2F)CC1 | 13.1µM* | -3.5 | -7.5 | ? | 1.3% | -6.1%
COc1ccc(NC(=O)C2CCC(C(C)(C)C)CC2)cc1S(=O)(=O)N1CCOCC1 (stereo not drawn) | 13.1µM* | / | / | ? | / | /
CCOc1ccc(C(=O)N2CCN(S(=O)(=O)c3cccs3)CC2)c(OCC)c1 | 4.0% | 13.2 | -22.3 | ? | 11.4% | /
CC(Oc1ccc(F)cc1)C(=O)Nc1cc(Cl)ccc1-n1cncn1 (stereo not drawn) | 2.62µM* | / | / | 2.33µM* | / | /
CC1CCC(NC(=O)C(NS(=O)(=O)c2cccc3nsnc23)C(C)C)CC1 (stereo not drawn) | 6.6% | -0.9 | 1.7 | 5.3% | -6.4% | /
O=[N+]([O-])c1ccc(CSc2ccc(S(=O)(=O)N3CCCC3)cn2)cc1 | -6.2% | / | / | ? | / | /
CCOC(=O)c1ccc(N2CCCCC2)c(NS(=O)(=O)c2cccc(C(F)(F)F)c2)c1 | 9.28µM* | 13.1 | 29.6 | 10.4µM* | ? | -3.6%
CC(C(=O)O)n1ncc2ccccc2c1=O (stereo not drawn) | 32.0% | -1.2 | -5.5 | 2.62µM* | -1.4% | -4.5%
CCCn1cnc2c1c(=O)n(CCCCC(C)=O)c(=O)n2C | 55.8% | / | / | 12µM* | -5.9% | -6.2%
O=C(O)[C@@H]1CCCC[C@@H]1C(=O)N1CCc2ccccc2C1CN1C(=O)c2ccccc2C1=O (stereo partly drawn) | -23.1% | -0.8 | -11.5 | / | 3.3% | 16.5%
Cc1cc(O)cc(O)c1C(=O)Cc1cscn1 | 9.1%[5.75 µM] | 16.2 | -19.3 | 18.9% | ? | -2.8%
